Reference: PubChem BioAssay (Tox21)
“And” between values parts separate entries of the source, which are not always exact repeats. Equal entries are not always repeated. Records with an inconclusive call do not appear. The source made the active and inactive calls. Unless noted, the call rests on the fitted dose curve; in most records, active means well fitted curve in the direction sought with a large enough effect in the repeat runs; inconclusive means weak or mixed curves; inactive means no such curve, though single readings can be large; an effect the other way counts as inactive or inconclusive.

How the values were obtained:
[1] = qHTS assay to identify small molecule agonists of the farnesoid-X-receptor (FXR) signaling pathway - cell viability counter screen (AID 743218); further: nearly all actives have a fitted effect of over 45% in size; further: potency means the concentration at half of the fitted maximal effect
Procedure, shortened: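 HEK 293T FXR-bla cells; 5 h pre-incubation, 16 h compound exposure at 37 C; LiveBLAzer substrate 2 h RT, then CellTiter-Glo 30 min RT, luminescence.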

[2] = molecular target: Bile acid receptor (Homo sapiens) (UniProt Q96RI1); assay: qHTS assay to identify small molecule agonists of the farnesoid-X-receptor (FXR) signaling pathway (AID 743220; active means well fitted activation curve with a large enough effect in the signal ratio in the repeat runs, not every such curve was filed as active; the % refers to the signal ratio)
Procedure, shortened: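 Beta-lactamase reporter under UAS control in GeneBLAzer FXR HEK 293T cells (5000/well) measured with LiveBLAzer FRET substrate after 2 h at room temperature. Compound exposure lasted 16 h at 37C.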

[3] = molecular target: Vitamin D3 receptor (Homo sapiens) (UniProt P11473); assay: qHTS assay to identify small molecule agonists of the vitamin D receptor (VDR) signaling pathway (AID 743222; calls by dose curve)
Procedure, shortened: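 VDR-bla cells, 2,000/well; 4 h preincubation 37C; cpd (DMSO) 16 h; LiveBLAzer B/G substrate 2 h RT; fluorescence intensity read.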

[4] = qHTS assay to identify small molecule agonists of the vitamin D receptor (VDR) signaling pathway - cell viability counter screen (AID 743224); further: nearly all actives have a fitted effect of over 50% in size; further: potency means the concentration at half of the fitted maximal effect
Procedure, shortened: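 Luminescence from CellTiter-Glo, read after 30 min at room temperature, reports viability of VDR-bla cells treated with compounds for 16 h at 37C in the wells used for the beta-lactamase FRET read.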

[5] = qHTS assay to identify small molecule agonists of the NFkB signaling pathway - cell viability counter screen (AID 1159515; calls by dose curve; further: potency means the concentration at half of the fitted maximal effect; nearly all actives have a fitted effect of over 55% in size)
Procedure, shortened: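 Luminescence from CellTiter-Glo (30 min, room temperature) gives viability, measured in the same wells as the beta-lactamase reporter read. Cells were NFkB-bla ME-180, 2,000 per well, treated 5 hr with compounds.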

[6] = molecular target: Nuclear receptor ROR-gamma (Homo sapiens) (UniProt P51449); assay: qHTS assay to identify small molecule antagonists of the retinoid-related orphan receptor gamma (ROR-gamma) signaling pathway (AID 1159521; further: nearly all actives have a fitted effect of over 50% in size; further: potency means the concentration at half of the fitted maximal effect)
Procedure, shortened: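 Test compounds were applied to Tet-on RORγ CHO cells 2 h ahead of doxycycline hyclate (1 uM final). Luciferase reporter activity was quantified by luminescence after 16 h at 37 C and 5% CO2.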

[7] = qHTS assay to identify small molecule agonists of the AP-1 signaling pathway - cell viability counter screen (AID 1159525; calls by dose curve; further: nearly all actives have a fitted effect of over 55% in size; further: potency means the concentration at half of the fitted maximal effect)
Procedure, shortened: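 AP-1-bla ME-180 cells in Opti-MEM with 0.5% dialyzed FBS, compound exposure 5 h at 37 C in 15-point titration. Viability read in the same wells as ATP content by CellTiter-Glo luminescence, normalised to tetra-n-octylammonium bromide and DMSO controls.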

[8] = molecular target: Peroxisome proliferator-activated receptor delta (Homo sapiens) (UniProt Q03181); assay: qHTS assay to identify small molecule antagonists of the peroxisome proliferator-activated receptor delta (PPARd) signaling pathway (AID 743215; active means well fitted inhibition curve with a large enough effect in the signal ratio in the repeat runs, not every such curve was filed as active; the % refers to the signal ratio;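 further: cells stimulated with agonist L165041 at 300 nM final during compound exposure; series mostly up to about 62 µM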)
Procedure, shortened: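 Read-out is beta-lactamase FRET fluorescence, measured 2 h after substrate addition at room temperature. Beforehand, UAS-bla HEK293H cells carrying the PPARd reporter were exposed to compounds with L165041 at 300 nM final for 17 h at 37 C.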

[9] = qHTS assay to identify small molecule antagonists of the farnesoid-X-receptor (FXR) signaling pathway - cell viability counter screen (AID 743221; active means well fitted cell-killing curve with a large enough effect in the repeat runs, not every such curve was filed as active; further: nearly all actives have a fitted effect of over 50% in size)
Procedure, shortened: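 Here viability was scored by luminescence after CellTiter-Glo addition to wells already read for beta-lactamase. Prior treatment: compound plus CDCA (50 uM final), 16 h, 37 C, HEK 293T FXR-bla cells.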

[10] = qHTS assay to identify small molecule antagonists of the vitamin D receptor (VDR) signaling pathway - cell viability counter screen (AID 743225); further: nearly all actives have a fitted effect of over 50% in size; further: potency means the concentration at half of the fitted maximal effect
Procedure, shortened: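 Compounds were pinned onto VDR-bla HEK 293T cells together with 1-alpha,25-dihydroxyvitamin D3 at 3 nM final. After 16 h at 37C and 5% CO2 plus the reporter readout, cell viability was measured by CellTiter-Glo luminescence (30 min, room temperature).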

[11] = qHTS assay to identify small molecule agonists of the endoplasmic reticulum stress response signaling pathway (AID 1159516; active means well fitted activation curve with a large enough effect in the signal ratio in the repeat runs, not every such curve was filed as active; the % refers to the signal ratio)
Procedure, shortened: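 Read-out is beta-lactamase cleavage of a FRET substrate (405 nm excitation; 460 and 530 nm emissions) in ESRE-bla HeLa cells after a 5 hr compound exposure at 37 C. Substrate incubation ran 2 hr at room temperature.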

[12] = qHTS assay to identify small molecule agonists of the endoplasmic reticulum stress response signaling pathway - cell viability counter screen (AID 1159517; calls by dose curve; further: nearly all actives have a fitted effect of over 50% in size; further: potency means the concentration at half of the fitted maximal effect)
Procedure, shortened: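 ESRE-bla HeLa cells, 1,500 per well, seeded overnight then treated with compounds for 5 hr at 37 C. After the beta-lactamase read, viability in the same wells is measured by CellTiter-Glo luminescence after 30 min at room temperature.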

[13] = qHTS assay to identify small molecule antagonists of the retinoid-related orphan receptor gamma (ROR-gamma) signaling pathway - cell viability counter screen (AID 1159520); further: nearly all actives have a fitted effect of over 50% in size; further: potency means the concentration at half of the fitted maximal effect
Procedure, shortened: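 Tet-on ROR gamma CHO cells were given compounds for 2 hr, then doxycycline hyclate at 1 uM final, and incubated 16 hr at 37 C. Viability was measured as ATP content by CellTiter-Glo luminescence.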

[14] = qHTS assay to identify small molecule agonists of the peroxisome proliferator-activated receptor delta (PPARd) signaling pathway - cell viability counter screen (AID 743211); further: nearly all actives have a fitted effect of over 55% in size; further: potency means the concentration at half of the fitted maximal effect
Procedure, shortened: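 In the same wells used for beta-lactamase reporter measurement, cytotoxicity is scored by CellTiter-Glo. HEK293H PPARd-bla cells receive compound for 17 h at 37C following a 5 h settling period.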

[15] = molecular target: Peroxisome proliferator-activated receptor delta (Homo sapiens) (UniProt Q03181); assay: qHTS assay to identify small molecule agonists of the peroxisome proliferator-activated receptor delta (PPARd) signaling pathway (AID 743212; calls by dose curve)
Procedure, shortened: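 GeneBLAzer UAS-bla HEK293H cells carrying a PPARδ construct were exposed to compounds at 37 °C. Beta-lactamase activity was read by FRET fluorescence after 2 h at room temperature with LiveBLAzer B/G substrate.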

[16] = qHTS assay to identify small molecule antagonists of the peroxisome proliferator-activated receptor delta (PPARd) signaling pathway - cell viability counter screen (AID 743213); further: nearly all actives have a fitted effect of over 50% in size
Procedure, shortened: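 PPARd-bla HEK293H cells (3000/well) got compound plus 300 nM L165041 agonist for 17 h at 37 C. Viability in the same wells came from CellTiter-Glo luminescence after 30 min at room temperature.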

[17] = qHTS assay to identify small molecule agonists of the AP-1 signaling pathway (AID 1159526; calls by dose curve; further: potency means the concentration at half of the fitted maximal effect)
[18] = molecular target: Retinoic acid receptor RXR-alpha (Homo sapiens) (UniProt P19793); assay: qHTS assay to identify small molecule agonists of the RXR signaling pathway (AID 1159527; calls by dose curve; further: nearly all actives have a fitted effect of over 35% in size)
Procedure, shortened: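 Using 9-cis retinoic acid as the reference agonist, chemicals were tested in HEK 293T cells […] for 16 hr; substrate loading lasted 2 hr at room temperature.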

[19] = molecular target: Vitamin D3 receptor (Homo sapiens) (UniProt P11473); assay: qHTS assay to identify small molecule antagonists of the vitamin D receptor (VDR) signaling pathway (AID 743223; active means well fitted inhibition curve with a large enough effect in the signal ratio in the repeat runs, not every such curve was filed as active; the % refers to the signal ratio)
Procedure, shortened: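 Inhibition of agonist-driven VDR signalling is scored in VDR-bla cells: 3 nM final 1alpha,25-dihydroxyvitamin D3 plus compound, 16 h at 37C, then beta-lactamase detection by FRET substrate fluorescence after 2 h.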

[20] = molecular target: Bile acid receptor (Homo sapiens) (UniProt Q96RI1); assay: qHTS assay to identify small molecule antagonists of the farnesoid-X-receptor (FXR) signaling pathway (AID 743217; active means well fitted inhibition curve with a large enough effect in the signal ratio in the repeat runs, not every such curve was filed as active; the % refers to the signal ratio)
Procedure, shortened: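 HEK 293T FXR-UAS-bla, 5000 cells/well; compound + CDCA 50 uM final; 16 h, 37 °C; B/G FRET substrate 2 h RT; fluorescence.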

Measured: Potency

Chain of Retinoic acid receptor RXR-alpha (Homo sapiens) (P19793 whole entry, looked up): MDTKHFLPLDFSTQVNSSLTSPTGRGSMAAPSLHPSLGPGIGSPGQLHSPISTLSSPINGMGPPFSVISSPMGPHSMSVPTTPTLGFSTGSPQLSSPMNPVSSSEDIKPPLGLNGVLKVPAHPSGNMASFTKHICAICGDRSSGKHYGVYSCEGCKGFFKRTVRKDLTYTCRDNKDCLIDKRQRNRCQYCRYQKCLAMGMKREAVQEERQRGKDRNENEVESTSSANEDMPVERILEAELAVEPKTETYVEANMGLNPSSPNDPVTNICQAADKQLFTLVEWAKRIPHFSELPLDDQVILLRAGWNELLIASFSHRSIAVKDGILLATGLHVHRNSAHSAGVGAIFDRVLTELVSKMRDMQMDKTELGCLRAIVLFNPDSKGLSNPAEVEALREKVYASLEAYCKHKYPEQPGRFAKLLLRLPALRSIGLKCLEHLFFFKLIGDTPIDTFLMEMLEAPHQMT
Chain of Bile acid receptor (Homo sapiens) (Q96RI1 whole entry, looked up): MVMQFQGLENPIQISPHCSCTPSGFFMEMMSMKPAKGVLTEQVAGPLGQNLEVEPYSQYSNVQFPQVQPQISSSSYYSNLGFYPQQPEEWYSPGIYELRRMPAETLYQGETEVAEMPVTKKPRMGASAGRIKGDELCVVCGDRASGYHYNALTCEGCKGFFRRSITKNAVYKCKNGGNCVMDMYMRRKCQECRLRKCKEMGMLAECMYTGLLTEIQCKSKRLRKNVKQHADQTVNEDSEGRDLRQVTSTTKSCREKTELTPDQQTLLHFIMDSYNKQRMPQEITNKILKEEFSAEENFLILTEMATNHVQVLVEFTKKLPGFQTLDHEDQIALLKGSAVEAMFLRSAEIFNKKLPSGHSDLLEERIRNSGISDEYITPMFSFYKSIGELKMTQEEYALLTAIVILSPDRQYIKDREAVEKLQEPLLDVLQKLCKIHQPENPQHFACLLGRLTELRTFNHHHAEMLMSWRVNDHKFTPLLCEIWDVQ
Chain of Peroxisome proliferator-activated receptor delta (Homo sapiens) (Q03181 whole entry, looked up): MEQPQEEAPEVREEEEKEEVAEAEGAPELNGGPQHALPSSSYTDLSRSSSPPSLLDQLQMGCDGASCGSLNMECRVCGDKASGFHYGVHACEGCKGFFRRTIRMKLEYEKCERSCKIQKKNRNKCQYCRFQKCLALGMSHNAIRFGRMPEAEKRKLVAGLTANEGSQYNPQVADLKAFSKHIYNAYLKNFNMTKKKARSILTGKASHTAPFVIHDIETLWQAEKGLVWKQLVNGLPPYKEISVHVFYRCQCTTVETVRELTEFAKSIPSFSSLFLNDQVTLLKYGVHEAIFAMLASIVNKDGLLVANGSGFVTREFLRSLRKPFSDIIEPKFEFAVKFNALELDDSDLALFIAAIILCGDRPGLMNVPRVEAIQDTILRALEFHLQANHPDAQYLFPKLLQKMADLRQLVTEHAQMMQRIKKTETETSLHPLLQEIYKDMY
Chain of Vitamin D3 receptor (Homo sapiens) (P11473 whole entry, looked up): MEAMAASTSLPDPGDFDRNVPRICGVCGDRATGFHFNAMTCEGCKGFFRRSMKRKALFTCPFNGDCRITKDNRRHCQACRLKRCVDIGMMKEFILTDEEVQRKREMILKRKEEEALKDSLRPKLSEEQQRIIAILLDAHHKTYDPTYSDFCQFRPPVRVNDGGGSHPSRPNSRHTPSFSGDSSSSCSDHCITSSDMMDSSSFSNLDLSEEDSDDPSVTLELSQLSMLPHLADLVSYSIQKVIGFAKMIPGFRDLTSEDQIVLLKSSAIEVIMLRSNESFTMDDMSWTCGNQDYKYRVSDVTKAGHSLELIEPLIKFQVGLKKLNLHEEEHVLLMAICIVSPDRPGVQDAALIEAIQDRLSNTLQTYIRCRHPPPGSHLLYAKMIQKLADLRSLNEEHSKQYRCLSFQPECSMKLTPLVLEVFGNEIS

N#CSCSC#N
inactive: [1] | [2] | [3]
active: [4] 15.8 µM and 17.2 µM | [5] 25.1 µM | [6] 12.1 µM | [7] 25.1 µM and 21.7 µM

CC(C)CCCCCCCOP(=O)(Oc1ccccc1)Oc1ccccc1
inactive: [8] | [9] | [4] | [10] | [11] | [12] | [13]

CC(C)(C)OO
not listed: [2] | [5] | [6] | [19] | [20]
inactive: all other assays above

NNC(=O)c1ccccc1
not listed: [2] | [3] | [4] | [5] | [19] | [20]
inactive: all other assays above

CCN
inactive: [16] | [1] | [9] | [10] | [11] | [12] | [13] | [7] | [17] | [18]

c1ccc(OCC2CO2)cc1 (configuration not stated)
inactive: [1] | [9] | [19] | [10] | [11] | [12] | [13] | [6] | [7] | [17]

O=C(O)COc1nc(Cl)c(Cl)cc1Cl
inactive: [14] | [2] | [3] | [11] | [12] | [13] | [7] | [17]

O=c1[nH]c2ccccc2n1C1CCN(CCCC(c2ccc(F)cc2)c2ccc(F)cc2)CC1
inactive: [2] | [11]
active: [14] 24.5 µM and 29.8 µM | [1] 21.9 µM | [4] 21.9 µM | [10] 24.5 µM | [12] 49 µM and 23.9 µM | [13] 24.3 µM and 29.8 µM | [7] 19.5 µM

CN(C)CCc1c[nH]c2ccc(O)cc12
not listed: [2] | [4] | [5] | [6] | [14] | [16] | [18]
inactive: all other assays above

CCCN(CCC)CCc1c[nH]c2ccccc12
active: [17] 43.1 µM
not listed: [2] | [5] | [6] | [7] | [16] | [18]
inactive: all other assays above
